Abeta rescue: restores growth of yeast expressing A-beta42 peptide; yeast expressing A-beta42, growth rescue, OD600, 48 h; response scale: 0% DMSO, 100% iron-clioquinol control; Potency, µM (series often up to 46.1 µM), most hits filed as activators; 410,000 tested, 0.063% active; further: nearly all actives have a fitted effect of over 55% in size
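Yeast A-beta toxicity model in growth medium with pinned compounds, 48 h at 30 C; growth read as absorbance at 600 nm. Normalized to FeCl3/clioquinol equimolar mix (positive) and DMSO (negative).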
TDP-43 yeast inh: rescues yeast growth from TDP-43 toxicity | TDP-43 expressing yeast growth rescue, BacTiter-Glo, 24 h | Potency, µM (highest dose often 46.1 µM), for inactives: at the highest dose growth rescue (activation), hits mostly activators | 410,000 tested, 1.8% active | AID 652104; further: % of control where 0% means no effect; nearly all actives have a fitted effect of over 50% in size
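Yeast expressing TDP-43 (pregrown in raffinose, seeded at OD600=0.02 in galactose medium) exposed to compounds 24 hr at 30 deg C. Growth read by BacTiter-Glo luminescence; rescue of toxicity appears as increased signal.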
FUS suppressor: suppressors of FUS proteinopathy in yeast; S. cerevisiae FUS-expressing, growth rescue, OD600, 24 h; Potency, µM (highest dose often 76.6 µM), hits mostly activators; 390,000 tested, 0.24% active; AID 1347120;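 further: plate controls were DMSO vehicle for no effect and reference control for full effect; nearly all actives have a fitted effect of over 55% in size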
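Toxicity suppression screen in FUS-yeast. Cells induced with 2% galactose, starting OD 0.005, treated 24hr at 30C with compounds at multiple final concentrations; growth by OD600.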
aSyn yeast inh: inhibitors of alpha-synuclein toxicity in yeast. Potency, µM (titrated, usually from 46.1 µM), inactives show at the top dose growth rescue (activation), actives largely listed as activators. AID 652106. Yeast expressing alpha-synuclein, growth rescue, BacTiter-Glo, 24 h. 370,000 tested, 0.14% active; further: % of control where 0% means no effect; nearly all actives have a fitted effect of over 65% in size
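Screening used galactose-induced yeast with toxic alpha-synuclein levels, exposed to compound for 24 hr at 30 deg C. Cell growth, read with BacTiter-Glo luminescence, gave the measured signal.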
Numbers without * were called inactive; i = inactive; ? = inconclusive; nt = no result shown; [ ] = another dose, or the depositor's remark. Compounds with a hit are over-represented: about 2.1% of the library has one in this group of screens. The call rests on the fitted dose curve; in most records, active means well fitted curve in the direction sought with a large enough effect; inconclusive means small, poorly fitted or top-dose-only effect, or another doubt; inactive means no such curve, though single readings can be large; an effect the other way counts as inactive or inconclusive. Potency means the concentration at half of the fitted maximal effect.

SMILES | Abeta rescue | TDP-43 yeast inh | FUS suppressor | aSyn yeast inh
Cc1nc(C)c(-c2csc(Nc3ccccn3)n2)s1 | ? | 35µM* | i | -21%
CCOC(=O)c1cnc2cc(-c3ccc(OCC)cc3)nn2c1-c1ccccc1 | i | 9% | i | nt
O=C(COc1ccccc1C(=O)Nc1ccccc1)NCCCCc1ccccc1 | nt | nt | nt | -6%
COc1ccc(Cn2nc3n(c2=O)-c2ccccc2OC3)cc1 | i | 14µM* | i | nt
COc1ccc(C(=O)NCCc2sc(-c3cccc(F)c3)nc2C)cc1 | i | 22µM* | ? | nt
COc1cc(S(=O)(=O)NCc2ccc3c(c2)OCO3)ccc1Cl | i | 13µM* | i | -10%
COC(=O)CC1(c2cccc3ccccc23)C(=O)c2ccccc2C1=O | i | 22µM* | i | 6%
O=C(CSc1ccccc1F)Nc1ccc(N2CCOCC2)cc1 | i | 14% | i | 2%
COc1ccccc1C(=O)N1CCCN(C(=O)c2ccccc2OC)CC1 | i | -8% | i | -5%
COc1ccc(C2=NN(C(C)=O)CC2c2cccc([N+](=O)[O-])c2)cc1 (configuration not stated) | nt | 11µM* | i | 11%
CCOc1ccc(CC(=O)NCCc2sc(-c3cccc(F)c3)nc2C)cc1 | i | ? | i | nt
O=S(=O)(Nc1cccc2cccnc12)c1cccs1 | nt | nt | nt | 22µM*
Cc1ccc(C(=O)NC(=S)NNC(=O)CC#N)cc1 | i | 1% | i | -2%
C=CCN(CC=C)c1ccc(/C=C/c2ccnc3ccccc23)cc1 | nt | nt | nt | -29%
CN=C1S/C(=C\c2cccc(Cl)c2Cl)C(=O)N1C | i | 13µM* | i | 11%
CN(C)c1ccc(/C=C/c2ccnc3ccc(-c4ccccc4)cc23)cc1 | nt | nt | nt | 8%
COc1cccc(-c2nc(SCC(=O)Nc3ccc4c(c3)OCCO4)c(-c3ccc(C)cc3)[nH]2)c1 | i | 20µM* | ? | nt
Fc1cccc(-c2oncc2-c2nnnn2-c2ccc(Cl)cc2)c1 | i | 11µM* | i | 14%
Cc1nc(Cl)c(C(=O)NC(=O)NCc2ccccc2)c(C)c1Cl | i | 14µM* | i | 21%
COc1cc2nc(N3CCCN(C)CC3)nc(NC3CCN(C)C3)c2cc1OC (configuration not stated) | nt | nt | nt | 0%
Oc1ccc(N2CCN(c3ncnc4sc(-c5ccccc5)cc34)CC2)cc1 | i | 11µM* | ? | ?
COc1cccc(/C=C/c2ccnc3ccccc23)c1OC | nt | nt | nt | -7%
N#Cc1cc2c(nc1SCC(=O)O)CCCC2 | i | -5% | i | 1%
CCOc1ccc(NC(=O)Cn2c(=O)n(-c3ccc(C)cc3)c(=O)c3cc(OC)c(OC)cc32)cc1 | i | 19% | i | nt
COc1ccc(F)cc1S(=O)(=O)n1nnc2ccccc21 | i | 10µM* | ? | ?
SMILES | Abeta rescue | TDP-43 yeast inh | FUS suppressor | aSyn yeast inh
O=C(c1ccccc1)N1CCN(c2ccc(Cl)cc2)CC1 | i | ? | i | 8%
CCCNC(=O)c1cc2c3ccccc3n(C)c2s1 | i | 14µM* | i | 0%
O=C(NCCc1ccc(F)cc1)c1ccc(Sc2ccccc2Cl)c([N+](=O)[O-])c1 | nt | nt | i | nt
CCCCC(=O)NNC(=S)NC(=O)c1ccc([N+](=O)[O-])cc1 | ? | 20µM* | i | 32µM*
COc1cc2c(cc1OC)C(C)N(C(=O)c1cccc([N+](=O)[O-])c1)CC2 (configuration not stated) | i | 13µM* | i | 22µM*
CCCCCCCn1c(NC(=O)CC)nc2ccccc21 | 22µM* | ? | i | ?
Cc1nc2cc(C(=O)NCCC3=CCCCC3)ccc2n1-c1ccc(Br)cc1 | i | ? | 25µM* | nt
Nc1cc2c(cc1C(=O)c1cccc(Br)c1)OCCO2 | i | 14µM* | i | -4%
CC(C)Cn1c(/C=C/c2ccc(F)cc2)nc2ccccc21 | i | 14µM* | i | -14%
Cc1ccccc1OCC(O)CN1C(=O)c2ccccc2C1=O (configuration not stated) | i | 30% | i | 10%
CCCNC(=O)c1ccc(COc2cccc3ccccc23)o1 | i | 18µM* | i | -8%
COc1ccc2c(c1)CC/C(=C/c1ccco1)C2=O | i | 14µM* | i | -7%
CC[N+](CC)(CC)c1ccc(/C=C/c2ccc3ccccc3n2)cc1 | nt | nt | nt | -67%
CCCN(CC1CC1)C(=O)CNc1nnnn1-c1ccccc1 | nt | nt | i | nt
CC(C)Cc1ccc(-c2cc(=O)[nH][nH]2)cc1 | i | 20µM* | i | 6%
CCOc1ccccc1-c1nc(-c2ccc(C)nc2OC)no1 | i | 20µM* | ? | 9%
Clc1cccc(Cl)c1/C=C/c1ccn[nH]1 | i | 22µM* | i | -4%
CCCCNC(=O)C[C@@H]1C[C@@]2(C(=O)OCC)CCCC=C2N(CCC2=CCCCC2)C1=O | i | 35µM* | i | 0%
O=c1cc(-c2ccccc2)[nH]c2cc(Cl)ccc12 | i | -20% | i | -2%
COc1ccc(Cl)cc1NC(=O)CSc1nc(-c2ccco2)cc(C(F)(F)F)n1 | i | 19% | i | nt
COc1ccc(NC(=O)C2CCC(CNS(=O)(=O)c3ccc(Br)s3)CC2)c(OC)c1 (configuration not stated) | i | -8% | i | nt
Cc1ccc(Nc2ccccc2)cc1 | i | -12% | i | -8%
CC(O)(c1ccccc1)c1nc(-c2ccccc2)cs1 (configuration not stated) | ? | 14µM* | i | 4%
CSc1ncc(C(=O)NCc2ccc(C)cc2)c(-c2ccccc2)n1 | i | 15% | i | nt
CC(=O)N1CCc2c(sc3c2c(=O)n(-c2ccccc2)c(=O)n3CC(=O)Nc2ccccc2C)C1 | i | -19% | i | nt
SMILES | Abeta rescue | TDP-43 yeast inh | FUS suppressor | aSyn yeast inh
NC(=O)Nc1ccc(C(=O)OCC(=O)c2c[nH]c3ccccc23)cc1 | i | -13% | i | -2%
CCCc1nc(SCC(=O)Nc2ccccc2)c2c(=O)n(C)c(=O)n(C)c2n1 | i | 7% | i | -3%
Nc1c(-c2ccccc2)cnn1-c1cccc(Cl)c1 | i | 16µM* | i | 4%
Cc1cc2c(s1)c1cnn(Cc3ccc(F)cc3F)c(=O)c1n2C | nt | nt | i | nt
CCOc1ccc2nc(N(Cc3cccnc3)C(=O)c3ccco3)sc2c1 | i | 20µM* | i | nt
Cc1c(OCc2ccccc2)cccc1OCc1ccccc1 | i | 0% | i | -11%
